PubChem BioAssay (NCI)
Compounds without any hit were thinned out: in the full panel of roughly 83,000, 20% have a hit.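 Growth was measured after 48 h exposure to one concentration of compound in 96-well plates. Values under 10 count as active.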 A number with no mark means an inactive call. Calls of active or inactive are those of the source.

Tests used:
Assay in all cases: NCI-60 one-dose screen, 48 h (100 = growth as untreated, 0 = no growth, -100 = all killed)
Conditions in all cases: 10 µM unless noted
T-47D breast = test system: T-47D breast
BT-549 breast = test system: BT-549 breast
MDA-MB-435 melanoma = test system: MDA-MB-435 melanoma
SW-620 colon = test system: SW-620 colon
MCF7 breast = test system: MCF7 breast
HCT-116 colon = test system: HCT-116 colon
HCC-2998 colon = test system: HCC-2998 colon
KM12 colon = test system: KM12 colon

| Structure (SMILES) | growth (T-47D breast) | growth (BT-549 breast) | growth (MDA-MB-435 melanoma) | growth (SW-620 colon) | growth (MCF7 breast) | growth (HCT-116 colon) | growth (HCC-2998 colon) | growth (KM12 colon) |
| --- | --- | --- | --- | --- | --- | --- | --- | --- |
| N#Cc1c(N2CCNCC2)nc2sc3cc(Cl)c(Cl)cc3n2c1=N | 89.5% | 118% | 113% | 99% | 75.2% | 97.1% | 118% | 115% |
| Cc1cc(Cl)nc(NCc2cc(Nc3ccnc4cc(Cl)ccc34)ccc2F)n1 | 25.4% | 65.5% | 41.2% | 43.9% | 17.4% | 23.7% | 73.1% | 79.9% |
| CC/C=C\C[C@H](O)C/C=C1/C(=O)C=C[C@@H]1C/C=C\CCCCO | 21.6% | -8.67% (active) | -5.88% (active) | -12.4% (active) | 13.3% | -64.6% (active) | 6.24% (active) | -16.1% (active) |
| Oc1ccc(CN2CCC(N3CCOCC3)CC2)c2cccnc12 | 16.3% | 29.8% | 16.3% | 22% | 9.1% (active) | 9.68% (active) | 51.5% | 20.9% |
| COc1cc(OC)cc(C2CC(=O)Nc3c2c(C)nn3-c2nc3ccccc3[nH]2)c1 (stereo unspecified) | 12.6% | 39.1% | 9.66% (active) | 24% | 7.95% (active) | 0.333% (active) | 69.1% | 30.5% |
| Cc1ccc(C(=O)C2=C(O)C(=O)N(Cc3cccnc3)C2c2ccccc2F)o1 (stereo unspecified) | 95.2% | 99.2% | 102% | 103% | 98.3% | 95.2% | 94.3% | 106% |
| CCCCN(CCCC)CC(C)(C)C(O)c1ccc(OC)c2ccccc12 (stereo unspecified) | 52.9% | 57.1% | 59.3% | 33.4% | 45.5% | 3.51% (active) | 51.9% | 45.1% |
| COCN1CCC2N(COC)CCC3N(COC)CCC1N23 (stereo unspecified) | 99.6% | 108% | 110% | 114% | 99.4% | 101% | 100% | 106% |
| CCCCCCCCn1ccc2cc(NC(=O)Cn3cc(CN4CCCC4)nn3)ccc21 | 24.1% | 70.8% | -72.2% (active) | -54.8% (active) | 8.32% (active) | 37.7% | -54% (active) | 41.8% |
| CC(C)Sc1nc(NNC(N)=S)c(C#N)c(-c2ccc(F)cc2)n1 | 83.2% | 104% | 108% | 106% | 99.1% | 94.6% | 101% | 99% |
| CCCCOc1nc2ccccc2cc1C1CNC(=O)c2ccccc2N1 (stereo unspecified) | 20.9% | 41% | -63.8% (active) | 20.9% | 21.2% | 15.6% | 56.5% | 23.9% |
| CN(C)c1ccc(-c2cc(-c3ccc(Nc4nc(Nc5ccc(Cl)cc5)nc(Nc5ccc(Cl)cc5)n4)cc3)no2)cc1 | -4.43% (active) | 58.2% | 9.44% (active) | 53.6% | 13.4% | 31.3% | -5.58% (active) | 28.5% |
| O=C(NC(Cc1nnc2n(Cc3ccccc3)c(=O)c3c4c(sc3n12)CCCC4)c1ccc(Cl)cc1)c1ccccc1 (stereo unspecified) | 85.3% | 107% | 56.8% | 73.1% | 84.9% | 87.1% | 68.5% | 98.7% |
| Cc1c(C(=O)OC(=NC2CCCCC2)NC2CCCCC2)sc2c1c(=O)nc1c(C#N)n[nH]n12 | 109% | 121% | 117% | 107% | 103% | 104% | 100% | 110% |
| COc1ccc(/C=C/c2c(C(=O)/C=C/c3cccs3)c(C)nc3ccccc23)cc1 | 47.8% | 94.3% | 68.5% | 82.5% | 53.9% | 47.5% | 85.6% | 78.9% |
| O=C1N=c2cc3c(cc2=C/C1=C/c1sc(=S)n(CCc2ccc(O)cc2)c1O)OCCO3 | 81.5% | 78.5% | 61.1% | 5.91% (active) | 28.6% | 7.52% (active) | 29.4% | 52.5% |

| Structure (SMILES) | growth (T-47D breast) | growth (BT-549 breast) | growth (MDA-MB-435 melanoma) | growth (SW-620 colon) | growth (MCF7 breast) | growth (HCT-116 colon) | growth (HCC-2998 colon) | growth (KM12 colon) |
| --- | --- | --- | --- | --- | --- | --- | --- | --- |
| COc1ccc(S(=O)(=O)NCCNc2nccc(-c3c(-c4cccc(F)c4)nc4sccn34)n2)cc1 | 25% | 47% | 14.7% | 52.6% | 17.1% | 19.7% | 52.9% | 18.3% |
| O=C(COc1ccc(/C=C2\Oc3ccccc3C2=O)cc1)Nc1nc2c(s1)CCCC2 | 87% | -13.9% (active) | 24.4% | 65.5% | 82.5% | 75.5% | 99.6% | -75% (active) |
| COc1ccc2cc(-c3cc(OC)c(OC)c(OC)c3)c(=O)oc2c1 | 56.5% | 50.1% | 7.5% (active) | 44.3% | 37.5% | 46.9% | 86.6% | 65.8% |
| CCCCn1c(=O)c2c(nc3n2CCCN3CCc2ccc(OCC(=O)NCCN(CC)CC)cc2)n(CCCC)c1=O | 53.6% | 67% | 63.6% | 79.2% | 36.6% | 36.4% | 56.8% | 77.5% |
| c1coc(-c2c3ccc(=[N+]4CCCCC4)cc-3oc3cc(N4CCCCC4)ccc23)c1 | -50.4% (active) | -82.8% (active) | -68.1% (active) | -80% (active) | -69.7% (active) | -95.2% (active) | -96.5% (active) | -93.3% (active) |
| O=C(O)CN1C(=O)CCC1=O | 90.4% | 103% | 102% | 114% | 92% | 115% | 110% | 104% |
| N=c1sc(Cc2ccc(Cl)cc2)cn1CC(=O)c1ccc(F)cc1 | 64.6% | 94.9% | 37% | 53.5% | 55% | 63.7% | 59% | 39.9% |
| S=C(Cc1ccc2c(c1)CCCC2)N1CCOCC1 | 80.2% | 101% | 101% | 114% | 94.3% | 87.6% | 98% | 106% |
| COc1ccc(-c2nc(SCCC(C)C)nc(N/N=C\c3cccc([N+](=O)[O-])c3)c2C#N)cc1 | 27.5% | 63.2% | 56.3% | 15.5% | 35.6% | 23.5% | 52% | 27.1% |
| CC(=O)n1c(-c2ccc(Cl)cc2)nc2c(c1=O)C(c1ccc(Cl)cc1)c1sc3c(Cl)cccc3c1O2 (stereo unspecified) | -2.51% (active) | -7.92% (active) | -19.6% (active) | -11.1% (active) | 5.59% (active) | -45.9% (active) | -45.4% (active) | -17.4% (active) |
| CC/C=C\CCC/C=C1/C(=O)C=C[C@@H]1C/C=C\CCCC(=O)O | 55.3% | 32.3% | 5.08% (active) | 9.71% (active) | 20.2% | -30.2% (active) | 68.2% | 32% |
| CCOC(=O)c1c(/C=C/C(=O)O)nc2ccccc2c1/C=C/c1ccccc1 | 36.4% | 19.1% | 21.6% | 30.1% | 30.2% | 22.4% | 35.1% | 19.7% |
| Cc1ccc(NS(=O)(=O)c2ccc3c(c2)C(=O)CC(c2ccc(C(=O)C(C)C)cc2)N3)cc1C (stereo unspecified) | 39.8% | 65.6% | 58.3% | 70.5% | 37.4% | 54% | 89.9% | 71.9% |
| CC(=O)c1nc(Nc2ccc(C)cc2)sc1C | 85.6% | 87.1% | 103% | 97.4% | 87.3% | 90.9% | 101% | 98.6% |
| COc1ccccc1CNCCCN1C(=O)c2ccc3c4c(ccc(c24)C1=O)C(=O)N(CCCNCCCCN)C3=O | -14.7% (active) | -75.6% (active) | 1.2% (active) | -0.0566% (active) | -45.7% (active) | -8.71% (active) | -71.8% (active) | -15.8% (active) |
| NC(=O)c1ccc[n+]([C@@H]2O[C@H](COP(=O)([O-])OP(=O)(O)OC[C@H]3O[C@@H](n4cnc5c(N)ncnc54)[C@H](O)[C@@H]3O)[C@@H](O)[C@H]2O)c1 | 114% | 95.9% | 104% | 107% | 102% | 94.7% | 100% | 101% |
